# Measurements from PubChem BioAssay AID1626 (SRMLSC, 2009).
# Hit rate of the full screen: of about 220,000 compounds, about 2,000 (0.91%) were called active. Another 2% or so got no clear call; they are omitted. Not all results are given here. Results with a measured potency or affinity are listed apart. Values without a mark were called inactive. No stated cut-off is given here; in the data, inconclusive means inhibition above about 80% without an active follow-up result; inactive means below that; test concentration not stated here.
# Assay: M. tuberculosis H37Rv growth inhibitors, H37Rv strain (AID 1626);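 further: bacteria incubated seven days before Alamar blue readout; 0% = bacteria only wells and 100% = bacteria with antibiotic wells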
# Conditions: hits give high values, concentration not given here
row,Compound,inhibition
1,COCCNS(=O)(=O)c1cc(-c2nn(C)c(=O)c3ccccc23)ccc1C,-0.86%
2,Cc1sc2nc(COC(=O)c3cccc(OC(F)F)c3)[nH]c(=O)c2c1C,11.1%
3,Cc1ccccc1NC(=O)/C=C/c1cccs1,-3.01%
4,Cc1cc([N+](=O)[O-])ccc1NC(=O)/C=C/c1cccs1,-0.49%
5,COc1ccccc1NC(=O)C(=O)N/N=C/c1ccc([N+](=O)[O-])s1,4.5%
6,Cc1ccc(NC(=O)COC(=O)c2ccc([N+](=O)[O-])s2)c(C)c1,9.26%
7,CCNc1nc(NCC)nc(SCCOc2ccc(C)cc2)n1,15.1%
8,COc1ccc(S(=O)(=O)NCC2CCCN(C(=O)c3ccco3)C2)cc1 (stereo unspecified),-5.58%
9,Cc1cc(CNC(=O)CC2C(=O)NCCN2CC(c2ccccc2)c2ccccc2)on1 (stereo unspecified),1.54%
10,Cn1ncc2c(Nc3ccccc3Cl)nc(Nc3ccccc3Cl)nc21,29.2%
11,Cn1ncc2c(Nc3ccc(O)cc3)nc(Cl)nc21,-3.66%
12,COc1ccc(-n2c(SCC(=O)O)nc3sc4c(c3c2=O)CCC4)cc1,-7.18%
13,Cc1nc2ccccc2n1Cc1n[nH]c(=S)n1-c1ccc(Cl)cc1,-9.13%
14,CCCn1c(Nc2ccc(Cl)cc2)nc2ccccc21,3.28%
15,CCc1c(C)[nH]n(-c2nc(-c3ccccc3)cs2)c1=O,5.2%
16,NS(=O)(=O)c1ccc(N=Nc2c(-c3ccccc3)[nH]n(-c3nc(-c4ccccc4)cs3)c2=O)cc1,15.4%
17,CC(C)[C@H](NC(=O)NCc1ccc(F)cc1)C(=O)O,-4.85%
18,COc1ccc(C(NC(=O)c2ccc(F)cc2)c2ccccc2)cc1 (stereo unspecified),-2.49%
19,COc1ccc(-c2noc(CCCC(=O)Nc3cccnc3)n2)cc1OC,-1.27%
20,COc1ccc(CNc2ccc3c(c2)CCC3)cc1OC,45.5%
21,CCOc1cc(CNc2ccc3c(c2)CCC3)ccc1OC,46.6%
22,CC(NC(=O)c1ccc(OC2CCN(S(=O)(=O)N(C)C)CC2)cc1)C1CC1 (stereo unspecified),-9.26%
23,CC(=O)c1ccc(N(C(=O)Cn2nnc3ccccc32)C(C(=O)NC2CCCCC2)c2cn(C)nc2C)cc1 (stereo unspecified),-5.66%
24,Clc1nc(-c2cccnc2)nc2scc(-c3ccccc3)c12,8.19%
25,Clc1ncnc2scc(-c3ccccc3)c12,-11.5%
26,O=C(COC(=O)c1ccc(Br)o1)Nc1nc2ccccc2s1,-3.5%

row,Compound,inhibition
1,O=C(OCc1nc2ccccc2s1)c1ccccc1O,16.7%
2,Nc1ccc(C(=O)OCc2nc3ccccc3s2)cc1,-2.83%
3,O=C(COC(=O)c1ccco1)Nc1nc2ccccc2s1,-0.64%
4,CC(OC(=O)C(NC(=O)c1ccco1)C(C)C)C(=O)Nc1ncc(Cl)cc1Cl (stereo unspecified),-14.4%
5,Cc1c(N=Cc2nc3ccccc3n2C)c(=O)n(-c2ccccc2)n1C,-8.83%
6,CCN(CC)Cc1cc(C(=O)O)c(C)o1,-8.95%
7,Cc1ccc(C2(C)NC(=O)N(Cc3c(C)noc3C)C2=O)cc1 (stereo unspecified),-0.8%
8,O=C(Nc1ccc([N+](=O)[O-])cn1)C1CC1,5.22%
9,O=C(NCc1cccc(Cl)c1)c1ccco1,0.19%
10,CN1C(=O)N(C)C(=O)C2(Cc3cc([N+](=O)[O-])ccc3N(C)C2c2ccccc2)C1=O (stereo unspecified),-13.2%
11,CC1CN2c3ccc([N+](=O)[O-])cc3CC3(C(=O)N(C)C(=O)N(C)C3=O)C2C(C)O1 (stereo unspecified),-12.5%
12,CN1c2ccc([N+](=O)[O-])cc2CC2(C(=O)NC(=O)N(c3ccccc3)C2=O)C1c1ccccc1 (stereo unspecified),76.5%
13,CN1c2ccc([N+](=O)[O-])cc2CC2(C(=O)NC(=O)NC2=O)C1c1ccccc1 (stereo unspecified),0.68%
14,COc1ccc2nc(C)cc(Sc3nc4ccccc4s3)c2c1,0.98%
15,COc1ccc(Cl)cc1N1C(=O)C2CCCN2C1c1sccc1C (stereo unspecified),-9.7%
16,CCCCC(Sc1nc(N)c(NC(=O)c2ccc(OC)cc2)c(=O)[nH]1)C(=O)O (stereo unspecified),-2.8%
17,Cc1ccc(OCC(=O)Nc2ccc(S(=O)(=O)Nc3ccccn3)cc2)c(C)c1,-1.52%
18,COc1ccc(/C=N/NC(=O)C(C)Sc2ccccn2)cc1[N+](=O)[O-] (stereo unspecified),-3.03%
19,CCOc1cccc(CN2CCCC(CCC(=O)NCc3ccccc3F)C2)c1O (stereo unspecified),-1.53%
20,CC1CCc2c(sc3nc(CSc4nnnn4C)[nH]c(=O)c23)C1 (stereo unspecified),42.6%
21,CCCCNC(=O)Nc1cnn(CC)c1C(N)=O,-2.68%
22,O=C1O/C(=C\c2ccccc2)c2ccccc21,1.65%
23,O=C1O/C(=C/c2ccccc2)c2ccccc21,2.2%
24,Nc1nnc(SCC(=O)N2CCN(c3ccccc3)CC2)n1-c1ccccc1,-16.5%
25,Cc1[nH]nc2c1C(=O)CCC2,-7.75%
